Among all 39,000 compounds or so, about 3,300 (8.5%) were called active. This excerpt belongs to a sample that is enriched for actives.
These compounds were tested on HepG2 (assay: cytotoxicity call (relative viability < 0.9)). Details: 10 µM.

| SMILES | cytotoxicity call |
| --- | --- |
| COc1ccc2c3c([nH]c2c1)[C@@H](CO)N(C[C@]13CN(Cc2nccs2)C1)S(=O)(=O)c1ccc(cc1)C | inactive |
| C[C@@H]1CN([C@H](C)CO)C(=O)Cc2cc(NC(=O)CCCCCC(=O)Nc3ccccc3N)ccc2O[C@H]1CN(C)Cc1ccc(C(F)(F)F)cc1 | inactive |
| CSc1nc(=O)c(CCO)c(C)[nH]1 | inactive |
| C[C@@H]1CN([C@H](C)CO)S(=O)(=O)c2ccc(C#Cc3cccnc3)cc2O[C@H]1CN(C)C(=O)Nc1ccc2c(c1)OCO2 | inactive |
| C[C@@H]1CN([C@@H](C)CO)C(=O)c2cccc(NC(=O)c3ccc(-c4nccs4)cc3)c2O[C@@H]1CN(C)Cc1ccc(C(F)(F)F)cc1 | active |
| CN1C(=O)/C(=C(/C#N)C(N)=O)c2ccccc21 | inactive |
| COc1ccc2c3c([nH]c2c1)[C@H](CO)N(C[C@]13CCN(CC1)C(=O)c1ccccc1F)C(=O)Nc1ccccc1F | inactive |
| NCC[S@@](=O)c1c(-c2ccc(F)cc2)[nH]c2ccccc12 | inactive |
| COc1ccc(NC(=O)Nc2ccc3c(c2)C(=O)N([C@H](C)CO)C[C@@H](C)[C@H](CN(C)S(=O)(=O)c2ccc(OC)cc2)OCCCC[C@H](C)O3)cc1 | inactive |
| COC1C(O)CC(=O)OC(C)CC=CC=CC(OC2CCC(N(C)C)C(C)O2)C(C)CC(CC=O)C1OC1OC(C)C(OC2CC(C)(O)C(O)C(C)O2)C(N(C)C)C1O (stereo not given) | active |
| COCC(=O)N1[C@@H]2c3ccc(C4=CCCCC4)c(=O)n3C[C@@H]2[C@@H](CO)[C@@H]1C(=O)N1CCOCC1 | inactive |
| C[C@@H]1CN([C@H](C)CO)C(=O)c2cc(NC(=O)Cc3ccccc3)ccc2O[C@H]1CN(C)Cc1ccc(-c2ccccc2)cc1 | active |
| NC[C@@](O)(CS(=O)(=O)O)c1ccc(Cl)cc1 | inactive |
| C[C@@H]1CCCCO[C@@H](CN(C)S(=O)(=O)c2ccc(Cl)cc2)[C@@H](C)CN([C@H](C)CO)C(=O)c2cc(NC(=O)Cc3ccccc3)ccc2O1 | inactive |
| C[C@@H]1CN([C@H](C)CO)C(=O)c2cc(NC(=O)C3CC3)ccc2O[C@@H]1CN(C)S(=O)(=O)c1ccc(Cl)cc1 | inactive |
| COCC#Cc1ccc2c(c1)O[C@H](CN(C)S(=O)(=O)c1ccc(C)cc1)[C@@H](C)CN([C@@H](C)CO)S2(=O)=O | inactive |
| COc1ccccc1CN1C(=O)c2ccccc2[C@](Cc2ccccc2I)(C(=O)O)[C@@H]1c1ccc(CO)cc1 | inactive |
| COc1cccc(S(=O)(=O)N(C)C[C@H]2Oc3cc(C4=CCCC4)ccc3S(=O)(=O)N([C@@H](C)CO)C[C@@H]2C)c1 | inactive |
| C[C@@H]1CCCCO[C@H](CN(C)C(=O)Nc2ccc(C(F)(F)F)cc2)[C@@H](C)CN([C@@H](C)CO)C(=O)c2cc(NC(=O)Cc3ccccc3)ccc2O1 | inactive |
| CN1CCC(=C2c3ccccc3C=Cc3ccccc32)CC1.Cl | active |

| SMILES | cytotoxicity call |
| --- | --- |
| CNC(=O)C[C@H]1CC[C@@H]2[C@H](COc3ccc(NC(=O)c4ccc(C(F)(F)F)cc4)cc3C(=O)N2C)O1 | inactive |
| C[C@@H]1CN([C@@H](C)CO)C(=O)c2cc(NS(=O)(=O)c3cccs3)ccc2O[C@@H](C)CCCCO[C@H]1CN(C)Cc1ccc(C(F)(F)F)cc1 | inactive |
| Cc1cc(C)c(NC(=O)[C@@H](N)Cc2ccccc2)c(Cl)c1 | active |
| C[C@@H]1CN([C@H](C)CO)C(=O)Cc2cc(NC(=O)Nc3cccc4ccccc34)ccc2O[C@H]1CN(C)Cc1ccc(C(=O)Nc2ccccc2N)cc1 | inactive |
| COc1ccccc1C#Cc1cnc2c(c1)C(=O)N([C@@H](C)CO)C[C@H](C)[C@H](CN(C)S(=O)(=O)c1cn(C)cn1)O2 | inactive |
| COc1ccccc1CNC(=O)C[C@H]1C[C@@H]2c3cc(NS(=O)(=O)c4ccc(F)cc4)ccc3O[C@@H]2[C@@H](CO)O1 | inactive |
| C[C@@H]1CN([C@H](C)CO)C(=O)CCCn2nncc2CO[C@@H]1CN(C)S(=O)(=O)c1ccc(-c2ccccc2)cc1 | inactive |
| COc1ccc(S(=O)(=O)N(C)C[C@H]2Oc3ccc(NC(=O)NC(C)C)cc3C(=O)N([C@@H](C)CO)C[C@@H]2C)cc1 | inactive |
| C[C@@H]1CN([C@@H](C)CO)C(=O)Cc2cc(NC(=O)Nc3ccc(C(F)(F)F)cc3)ccc2O[C@@H]1CN(C)C(=O)Nc1cccc2ccccc12 | inactive |
| C[C@H]1CCCCO[C@H](CN(C)Cc2ccc(Cl)c(Cl)c2)[C@@H](C)CN([C@@H](C)CO)C(=O)c2cc(NC(=O)Nc3ccc4c(c3)OCO4)ccc2O1 | active |
| C[C@@H]1CN([C@@H](C)CO)C(=O)c2cc(-c3cncnc3)cnc2O[C@@H]1CN(C)C(=O)Nc1ccc2c(c1)OCO2 | inactive |
| COc1ccc(CN(C)C[C@@H]2OCCCC[C@@H](C)Oc3ccc(NC(=O)Nc4cccc5ccccc45)cc3C(=O)N([C@@H](C)CO)C[C@H]2C)cc1 | active |
| CN(C)CCCNC(=O)C[C@@H]1CC[C@@H]2[C@@H](COc3ccc(NC(=O)c4ccccc4F)cc3C(=O)N2C)O1 | inactive |
| C[C@H](CO)N1C[C@H](C)[C@H](CN(C)C(=O)c2ccc(N3CCN(C)CC3)cc2)OCc2cnnn2CCCC1=O | inactive |
| C[C@H]1CCCCO[C@@H](CN(C)S(=O)(=O)c2ccccc2)[C@@H](C)CN([C@@H](C)CO)C(=O)c2cc(NC(=O)Nc3ccccc3)ccc2O1 | inactive |
| C[C@@H]1CN([C@H](C)CO)C(=O)c2cc(NS(=O)(=O)c3ccccc3)ccc2O[C@@H](C)CCCCO[C@H]1CN(C)Cc1ccc(Cl)c(Cl)c1 | inactive |
| COc1ccc(NC(=O)Nc2ccc3c(c2)C(=O)N([C@H](C)CO)C[C@H](C)[C@@H](CN(C)Cc2ccc(C(=O)O)cc2)OCCCC[C@H](C)O3)cc1 | inactive |
| COc1ccc(NC(=O)Nc2ccc3c(c2)C(=O)N([C@H](C)CO)C[C@@H](C)[C@H](CN(C)Cc2ccc(Oc4ccccc4)cc2)O3)cc1 | inactive |
| Cn1nc(CNc2ncccn2)c2c1CNCC2 | inactive |
| COc1cc(NS(C)(=O)=O)ccc1Nc1c2ccccc2nc2ccccc12 | active |

| SMILES | cytotoxicity call |
| --- | --- |
| C[C@@H]1CCCCO[C@@H](CN(C)Cc2ccccc2)[C@@H](C)CN([C@@H](C)CO)C(=O)c2cc(NC(=O)Cc3ccccc3)ccc2O1 | inactive |
| O=C(NCCCN1CCOCC1)[C@H]1[C@@H]2C=C[C@@]3(CN(Cc4cccs4)C(=O)[C@@H]13)O2 | inactive |
| C[C@H]1CN([C@@H](C)CO)C(=O)Cc2cc(NC(=O)NC3CCCCC3)ccc2O[C@H]1CN(C)C(=O)Nc1cccc2ccccc12 | active |
| Nc1ccc2cc3ccc(N)cc3nc2c1.O=S(=O)(O)O | active |
| C=C(CO)C(=O)O[C@@H]1[C@H]2C(=C)C(=O)O[C@@H]2[C@H]2O[C@]2(C)CC/C=C(/C(=O)OC)[C@H]1OC(C)=O | active |
| C[C@@H]1CN([C@@H](C)CO)C(=O)Cc2cc(NC(=O)Nc3ccc(C(F)(F)F)cc3)ccc2O[C@@H]1CN(C)Cc1ccccc1 | active |
| C[C@@H]1CN([C@H](C)CO)C(=O)c2cc(NC(=O)Nc3cccc4ccccc34)ccc2O[C@@H]1CN(C)Cc1ccc(Cl)c(Cl)c1 | inactive |
| C[C@@H]1CCCCO[C@H](CN(C)S(=O)(=O)c2ccc(Cl)cc2)[C@H](C)CN([C@H](C)CO)C(=O)c2cc(NS(=O)(=O)c3ccc(F)cc3)ccc2O1 | inactive |
| COc1cccc(NC(=O)N(C)C[C@@H]2Oc3cc(C#CC4(O)CCCC4)ccc3S(=O)(=O)N([C@H](C)CO)C[C@H]2C)c1 | inactive |
| C[C@H](CO)N1C[C@H](C)[C@H](CN(C)Cc2ccccc2)Oc2ccc(NC(=O)Cn3cnnn3)cc2CC1=O | inactive |
| C[C@@H]1CN([C@@H](C)CO)C(=O)c2cc(NS(=O)(=O)c3ccccc3)ccc2O[C@@H](C)CCCCO[C@H]1CN(C)Cc1ccccc1 | inactive |
| C[C@H](CO)N1C[C@H](C)[C@H](CN(C)CC2CCCCC2)Oc2ccc(NC(=O)Nc3cccc4ccccc34)cc2C1=O | inactive |
| Cc1ccc2ncc(-c3ccc4cc(C)ccc4n3)cc2c1 | inactive |
| CC(C)NC(=O)NCC[C@H]1CC[C@H](NC(=O)CN(C)C)[C@H](CO)O1 | inactive |
| Cc1ccc(S(=O)(=O)Nc2ccc3c(c2)C(=O)N([C@@H](C)CO)C[C@H](C)[C@@H](CN(C)S(C)(=O)=O)OCCCC[C@@H](C)O3)cc1 | inactive |
| C[C@@H]1CN([C@H](C)CO)S(=O)(=O)c2ccc(C#Cc3ccccc3)cc2O[C@H]1CN(C)C(=O)CN(C)C | active |
| NCc1nnc2n1CCCCC2 | inactive |
| Cc1cc(Cn2c(=O)n(Cc3cnc(C)s3)c(=O)c3cc(S(=O)(=O)NC4(C)CC4)ccc32)n(C)n1 | inactive |
| CCNC(=O)C[C@@H]1CC[C@H](NC(=O)C2CCOCC2)[C@H](CO)O1 | inactive |
| O=C(C=Cc1ccccc1)c1ccc(O)cc1O | inactive |

Reference: the antibiotic and cytotoxicity screens of Wong et al. (2023)
